# In PubChem BioAssay AID2629 (Broad Institute, 2010):
# Screen size: about 320,000 compounds; about 1,900 (0.59%) were called active. The sample holds actives, similar compounds and a random draw of the others, so the mix is not that of the screen. Values without a mark were called inactive. No stated cut-off is given here; in the data, active means inhibition mostly above about 10% (no sharp cut-off); inactive means mostly below about 6.7%.
# Target: Protein LANA1 (Human herpesvirus 8 type P (isolate GK18)) (UniProt Q9QR71)
# Experiment: blockers of LANA interaction with H2A/H2B – biochemical, FP readout, HTS, primary screen (AID 2629)
# Settings: cell-free LANA-H2A/H2B peptide, fluorescence polarization, hits give high values, concentration not given here
# Sequence of Protein LANA1 (Human herpesvirus 8 type P (isolate GK18)) (Q9QR71 whole entry, looked up): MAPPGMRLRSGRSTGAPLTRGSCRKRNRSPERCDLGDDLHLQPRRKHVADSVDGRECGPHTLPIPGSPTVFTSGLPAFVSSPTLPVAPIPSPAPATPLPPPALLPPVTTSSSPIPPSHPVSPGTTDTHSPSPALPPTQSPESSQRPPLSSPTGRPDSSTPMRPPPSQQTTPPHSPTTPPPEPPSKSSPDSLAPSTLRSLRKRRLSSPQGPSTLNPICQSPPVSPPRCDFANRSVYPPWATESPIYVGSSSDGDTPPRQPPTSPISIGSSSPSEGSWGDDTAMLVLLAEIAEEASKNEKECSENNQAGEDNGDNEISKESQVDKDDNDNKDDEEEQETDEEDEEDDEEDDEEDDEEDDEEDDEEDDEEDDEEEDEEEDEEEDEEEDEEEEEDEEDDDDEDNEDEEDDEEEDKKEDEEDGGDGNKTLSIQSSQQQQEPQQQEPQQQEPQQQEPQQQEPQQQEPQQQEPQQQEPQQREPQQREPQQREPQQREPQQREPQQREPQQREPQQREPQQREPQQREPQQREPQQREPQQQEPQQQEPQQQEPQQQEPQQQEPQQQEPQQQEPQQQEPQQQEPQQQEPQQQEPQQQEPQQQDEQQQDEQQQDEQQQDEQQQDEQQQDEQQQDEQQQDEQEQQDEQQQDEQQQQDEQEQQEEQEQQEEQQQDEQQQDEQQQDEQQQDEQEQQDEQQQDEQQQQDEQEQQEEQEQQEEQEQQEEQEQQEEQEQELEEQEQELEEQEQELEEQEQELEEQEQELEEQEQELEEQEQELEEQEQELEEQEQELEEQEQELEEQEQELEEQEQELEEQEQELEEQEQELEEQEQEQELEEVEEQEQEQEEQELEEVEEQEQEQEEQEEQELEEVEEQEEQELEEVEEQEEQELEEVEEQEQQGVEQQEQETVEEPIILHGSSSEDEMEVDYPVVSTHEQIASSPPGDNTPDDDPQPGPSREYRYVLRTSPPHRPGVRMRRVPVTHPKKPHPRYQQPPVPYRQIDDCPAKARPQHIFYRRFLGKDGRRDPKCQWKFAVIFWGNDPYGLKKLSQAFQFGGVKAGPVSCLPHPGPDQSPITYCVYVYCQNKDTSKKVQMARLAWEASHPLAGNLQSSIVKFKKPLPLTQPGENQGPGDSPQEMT
row,Compound,inhibition
1,C[C@H](NC(=O)c1ccccc1Cl)C(=O)OCC(=O)N1CCN(c2ccccc2)CC1,41% (active)
2,COc1cccc(N(C(=O)c2ccn[nH]2)C2(C(=O)Nc3c(C)cccc3C)CCCCC2)c1,83.6% (active)
3,CCC1=C(OC(=O)N(CC)CC)N2C(=O)OC(=NCCc3c[nH]c4ccccc34)[C@]2(C)[C@H]2C1=CC[C@H]1C(=O)N(CC)C(=O)[C@H]12,1.67%
4,N#CC1=C(SCc2ccccc2)NC(=O)C(C#N)C12CCCC2 (centres undefined),15% (active)
5,Cc1nnc(SCc2ccc(C(=O)c3ccc(Cl)cc3)o2)n1-c1ccccc1,-1.68%
6,COc1cccc(NC(=O)CN(C)C(=O)c2cc(C3CC3)nn2-c2ccccc2)c1,"559% [above what the read-out allows, likely interference] (active)"
7,CC(=O)c1sc(N/N=C/c2ccc(C(C)C)cc2)nc1C,2.17%
8,COc1cccc(N2CC(C(=O)Nc3c(C)cccc3C)CC2=O)c1 (centres undefined),-1.43%
9,COc1ccc(C2N=C(N)N=C(N)N2c2ccccc2)cc1OC (centres undefined),-6.16%
10,Cc1ccc(C(=O)CCC(=O)N(C)CC(=O)Nc2c(Cl)cccc2Cl)cc1,4.61%
11,CC1=NN(C(=O)c2ccccc2Br)C(O)(c2cccnc2)C1 (centres undefined),-0.482%
12,O=C(c1ccc2c(c1)OCO2)N1CCOCC1,-0.497%
13,CCc1nn(CCCC(=O)NC(C)c2ccccc2)c(=O)c2cc3occc3n12 (centres undefined),1.99%
14,CCCn1nc(Oc2nc(NC(C)C)nc(N(C)C)n2)ccc1=O,-2.39%
15,C=CCc1cccc2cc(C(=O)OCC)c(=O)oc12,-5.34%
16,CCOC(=O)c1nc(C)n(-c2ccc(Cl)cc2Cl)n1,-1.22%
17,COC(=O)[C@H](Cc1ccccc1)NC(=O)[C@@H]1C[C@H]1[C@@H](NC(=O)OCc1ccccc1)c1ccccc1,14.2% (active)
18,CCN(CCn1cccn1)Cc1nc(-c2ccc(C(=O)OC)cc2)no1,0.645%
19,COc1ccc(C)cc1Nc1nc(C)nc2c1oc1ccccc12,3.52%
20,O=C(Nc1ccc(-c2cscn2)cc1)C1CCCN(Cc2ccc(CO)o2)C1 (centres undefined),21.8% (active)
21,CNc1nccc(-c2ccc(Cl)cc2)c1C#N,-1.28%

row,Compound,inhibition
1,O=S(=O)(Nc1ccccc1N1CCOCC1)c1ccc(Cl)s1,4.05%
2,CC(=O)Nc1cccc(-c2nc3ccccc3s2)c1C,55.2% (active)
3,CCOc1cc(C(=O)OCC(=O)Nc2cccc(C)c2)ccc1OCC(=O)N1CCOCC1,25.3% (active)
4,CC(C)Oc1ccc(C(=O)NC(C)(C)CO)cc1,2.55%
5,CC1Cc2ccccc2N1C(=O)CSc1nnc(-c2ccc(S(=O)(=O)N3CCCC3)cc2)n1C (centres undefined),14.5% (active)
6,CCOc1ccc(CC(=O)NCCS(=O)(=O)N2CCN(c3ccccc3)CC2)cc1,7.98%
7,COc1ccc(NC(=O)CCCN2C(=O)C(c3ccccc3)Oc3cccnc32)cc1 (centres undefined),12.5% (active)
8,COC(=O)CSc1nc2ccccc2c(=O)n1Cc1ccccc1,2.39%
9,CCc1c(C)nc2ncnn2c1N1CCC(C(=O)NCc2ccc3c(c2)OCO3)CC1,0.84%
10,Cn1c(C(=O)OC(C(=O)NC2CCCCC2)c2ccccn2)cc2sccc21 (centres undefined),-2.12%
11,COc1cc(CNCc2ccc(OC)c3ccccc23)cc(OC)c1OC,-2.97%
12,CCn1ccnc1CN1CCCC(C(=O)c2ccc3c4c(cccc24)CC3)C1 (centres undefined),25.9% (active)
13,CCOCCCn1c(SCC(=O)Nc2cc(OC)ccc2OC)nc2ccccc2c1=O,3.49%
14,Cc1ccc(CNC(=O)c2c(-c3ccccc3)noc2C)cc1,-3.29%
15,O=C(Nc1c(C(=O)N2CCCCC2)cnn1-c1ccccc1)c1ccco1,0.114%
16,Cc1noc(C)c1COc1ccc(C(=O)NCCOc2ccccc2)cc1,2.1%
17,COc1cc(NC(=O)c2ccccc2)c(OC)cc1NC(=O)Cc1ccccc1,-1.39%
18,Cc1cccc(NS(=O)(=O)c2ccc(C)c(C(=O)NCC(c3ccccc3)N(C)C)c2)c1 (centres undefined),70.5% (active)
19,Cc1ccc2c(c1)N(C(=O)CCC(=O)NCc1cccnc1)CCO2,-4.82%
20,CC(C)(C)OC(=O)C[C@H]1C/C=C\C[C@@H](CC(=O)N[C@H](CO)Cc2ccccc2)C(=O)NC[C@@H](c2ccccc2)OC1=O,-0.906%
21,CCOC(=O)C1(O)CC(C)=NN1C(=O)c1cccc(Br)c1 (centres undefined),1.92%

row,Compound,inhibition
1,O=C(/C=C/c1ccc([N+](=O)[O-])cc1)NCCSCc1ccco1,5.42%
2,CCOc1ccc(C2=CC(c3ccccc3)n3ncnc3N2)cc1 (centres undefined),-0.926%
3,CCCCN(C(=O)c1ccc(S(=O)(=O)N2CCOCC2)cc1)C1CCS(=O)(=O)C1 (centres undefined),3.61%
4,O=C(Cc1ccc(-c2ccccc2)cc1)NC(c1ccccc1)c1ccccc1,3.99%
5,Cc1cc(C)c(C)c(S(=O)(=O)Nc2cccnc2)c1C,-0.825%
6,CC(=O)COc1ccc2c(-c3ccccc3)cc(=O)oc2c1,4.47%
7,O=C1C2(c3ccccc3)CN(CCCO)CC1(c1ccccc1)CN(CCCO)C2,1.07%
8,CC(C)c1ccc(Nc2nnc(SCC(=O)c3nnc(-c4ccccc4)o3)s2)cc1,-16.3%
9,CCC(C)c1ccc(NC(=S)NCc2ccccn2)cc1 (centres undefined),-1.48%
10,COCCCNC(=O)Cc1ccc(-n2c(C)nc3cccnc32)cc1,-0.715%
11,CCOC(=O)c1[nH]c2ccc(OC)cc2c1NC(=O)N1CCOCC1,-1.57%
12,O=C(OCc1ccccc1F)c1ccc2c(c1)OCCO2,-6.13%
13,CC1Cc2cc(/C(O)=C3\C(=O)C(=O)N(CCN4CCOCC4)C3c3ccccc3F)ccc2O1 (centres undefined),-0.116%
14,CC(C)(C)C1CCC(C(=O)NCC(c2cccs2)N2CCOCC2)CC1 (centres undefined),-3%
15,CC(=O)NCC(=O)N1CCCC(C(=O)c2ccc3c4c(cccc24)CC3)C1 (centres undefined),-1.06%
16,O=C(O)Cc1ccc(-c2ccccc2)cc1,54.5% (active)
17,C[N+](C)(CCCCCC[N+](C)(C)CCCN1C(=O)c2cccc3cccc(c23)C1=O)CCCN1C(=O)c2cccc3cccc(c23)C1=O,0.475%
18,CCCCN=C1N/C(=C\c2ccco2)C(=O)N1c1ccccc1,-4.75%
19,CC(C)NC(=O)Nc1cccc2c1O[C@@H](CN(C)S(=O)(=O)c1ccc(F)cc1)[C@@H](C)CN([C@H](C)CO)C2=O,-0.984%
20,COc1ccc(C)cc1Nc1nc(-c2c(C)[nH]c3ccccc23)cs1,39.5% (active)
21,COc1ccc(-c2onc3ccc(C(C)=O)cc23)cc1,26.3% (active)

row,Compound,inhibition
1,COc1ccc(C)cc1NC(=O)CNCc1cccs1,0.209%
2,Cc1cc(=O)n2nc(N3CCCC(C(=O)N4CCN(C)CC4)C3)sc2n1 (centres undefined),0.763%
3,O=C(NC(CC(=O)N1CCN(c2ccccc2)CC1)c1ccccc1)c1ccccc1Cl (centres undefined),4.7%
4,NC(=O)C[n+]1cccc(C(N)=O)c1,-3.37%
5,O=C(CCCOc1ccccc1)NNC(=O)c1ccc(Cl)cc1,3.13%
6,O=C(/C=C/c1ccc(F)cc1)NC(=S)NNC(=O)c1cccnc1,1%
7,CCc1ccc2nc3sc(C(=O)Nc4nnc(CC)s4)c(N)c3cc2c1,-1.19%
8,CCN1C(=O)C(CC(=O)Nc2cc(C)ccc2C)SC1=Nc1ccc(S(N)(=O)=O)cc1 (centres undefined),-5.5%
9,CCOC(=O)C(NS(=O)(=O)c1ccc(C)cc1)(C(F)(F)F)P(=O)(OCC(C)C)OCC(C)C (centres undefined),-0.856%
10,CCOc1ccc2nc(N(CCN(C)C)C(=O)c3ccc4ccccc4c3)sc2c1,-2.61%
11,NC(N)=N/N=C/c1ccc(OCc2ccc(Cl)cc2Cl)cc1,0.216%
12,CC(=O)NC12CC3CC(C1)CC(C(=O)N1CCN(C(=O)c4ccco4)CC1)(C3)C2,-0.808%
13,Cc1cc2nc3c(=O)n(Cc4ccccc4)c(=O)[nH]c3nc2cc1N,27.2% (active)
14,Cn1c(=O)c2c(nc(NCCNC(=O)c3ccco3)n2Cc2ccccc2F)n(C)c1=O,0.914%
15,CN(C)C(=O)c1nc2ccc(Cl)cn2c1CNCc1cccc(OC(F)(F)F)c1,1.63%
16,Cc1cc(C)cc(C(=O)NC(CC(N)=O)c2ccc(N3CCC(N4CCCCC4)CC3)c([N+](=O)[O-])c2)c1 (centres undefined),-1.95%
17,COC(=O)[C@H](C(C)C)n1c(C)c(C(C)=O)c(C(C)=O)c1C,-3.34%
18,CN(C)S(=O)(=O)c1ccc(NC(=O)COC(=O)Cn2[nH]c(=O)c3ccccc3c2=O)cc1,3.02%
19,CCCc1cc(=O)[nH]c(SCC(=O)c2c(N)n(CC(C)C)c(=O)n(C)c2=O)n1,-3.84%
20,CCN(C(=O)CSc1cccc[n+]1[O-])c1ccccc1,-3%
21,CC(C)C[C@H]1CN=C(Nc2ccccc2)N1CC1CCCCC1,-0.894%
